The list is not random: actives were taken first. Their share in the collection is about 19%.
DT40 TDP1 no CPT: qHTS for Inhibitors of human tyrosyl-DNA phosphodiesterase 1 (TDP1): qHTS in cells in absence of CPT | Potency, µM (top dose mostly 46.2 µM), inactives show top-dose activity change, negative = growth inhibition, hits mostly inhibitors | 420,000 tested, 15% active | DT40 Tdp1-/- hTDP1 cells, no CPT, ATP luminescence, 48 h; further: potency means the concentration at half of the fitted maximal effect; on the % scale 0 is the no-effect control and ±100 the full control effect; nearly all actives have a fitted effect of over 55% in size
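Luminescent ATP content (CellTiter-Glo) served as the growth readout. Knockout chicken DT40 cells expressing human TDP1 were exposed to compounds without camptothecin for a minimum 48 hr at 37 °C.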
IL-1B inflam inh: inflammasome signaling inhibition, IL-1 beta readout. THP-1 LPS/ATP IL-1B secretion, AlphaLISA, 16 h; active compounds read low. 360,000 tested, 4.7% active. activity change, % at 57.5 µM; in the data active means activity change below about -50%; inconclusive means mostly about -30% to -49%; further: on the % scale 0 is the no-effect control and ±100 the full control effect
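Secreted IL-1B measured by AlphaLISA bead assay after 16 h compound exposure of THP-1 cells; compounds (final up to 57.5 uM) added 1 h before LPS (250 ng/mL) and ATP (1.25 mM) stimulation; lower signal means less secretion.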
HepG2 tox: HepG2 cytotoxicity, counter-screen for TGF-b inhibitors; HepG2 CAGA-GFP viability, ATP luminescence, 18 h; Potency, µM (highest dose often 46.1 µM), for the others: top-dose activity change, negative = cytotoxicity, actives largely listed as cytotoxic; 410,000 tested, 0.76% active; AID 588856; further: potency means the concentration at half of the fitted maximal effect
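CellTiter-Glo luminescence gave cytotoxicity after 18 hours at 37 degrees C. The cells were HepG2 CAGA-GFP in 1% FBS DMEM, stimulated with 500 pg/mL TGF-beta after compound addition. %Activity was normalised to no-cell wells (complete cell-killing) and DMSO (no toxicity), and curves were fitted and classified.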
TDP1 block: blocks human tyrosyl-DNA phosphodiesterase 1; recombinant TDP1, AlphaScreen DNA substrate cleavage; Potency, µM (doses to about 130 µM), inactives show at the highest dose activity change, negative = inhibition, usual class: inhibitors; 350,000 tested, 0.28% active; AID 485290; further: potency means the concentration at half of the fitted maximal effect; on the % scale 0 is the no-effect control and ±100 the full control effect; nearly all actives have a fitted effect of over 40% in size
Target sequence (Q9NUW8 whole entry, looked up): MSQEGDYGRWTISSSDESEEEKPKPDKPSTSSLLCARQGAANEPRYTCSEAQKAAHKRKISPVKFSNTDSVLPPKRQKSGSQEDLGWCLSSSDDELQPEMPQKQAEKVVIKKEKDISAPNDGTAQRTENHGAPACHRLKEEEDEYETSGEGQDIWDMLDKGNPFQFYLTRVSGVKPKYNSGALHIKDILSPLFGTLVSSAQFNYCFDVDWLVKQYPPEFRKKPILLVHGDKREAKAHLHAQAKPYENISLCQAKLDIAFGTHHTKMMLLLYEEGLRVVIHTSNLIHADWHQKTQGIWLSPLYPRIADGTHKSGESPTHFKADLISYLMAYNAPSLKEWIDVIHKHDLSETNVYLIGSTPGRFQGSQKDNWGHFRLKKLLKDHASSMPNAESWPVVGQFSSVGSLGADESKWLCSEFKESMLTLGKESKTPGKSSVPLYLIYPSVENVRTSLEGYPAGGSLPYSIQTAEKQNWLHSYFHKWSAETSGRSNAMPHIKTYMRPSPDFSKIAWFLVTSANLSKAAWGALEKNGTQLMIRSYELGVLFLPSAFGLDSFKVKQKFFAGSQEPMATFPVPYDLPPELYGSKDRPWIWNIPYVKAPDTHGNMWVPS
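E. coli-derived human Tdp1, 1 nM final. Cpd preinc 15 min RT; substrate 15 nM final, 5 min RT; AS bead mix 10 ug/ml final, 10 min RT. Signal loss = tyrosine-FITC cleavage. No-enzyme wells = max signal.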
TGFb SMAD3 inh: TGF-b pathway inhibition | HepG2 CAGA-GFP TGF-b/SMAD3 reporter, GFP fluorescence, 18 h; TGF-beta stimulated, 500 pg/mL final | Potency, µM (series often up to 46.1 µM), for the others: at the top dose activity, negative = inhibition, actives largely listed as inhibitors | 410,000 tested, 1.2% active; further: potency means the concentration at half of the fitted maximal effect; on the % scale 0 is the no-effect control and ±100 the full control effect; nearly all actives have a fitted effect of over 65% in size
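Using HEPG2 CAGA-GFP reporter cells at 1000 cells/well, we pinned test compounds, stimulated with recombinant TGF-beta (500 pg/mL final) and measured total well GFP after 18 h.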
DT40 TDP1 CPT: DT40-hTDP1 cell growth loss with CPT; AID 686979; 420,000 tested, 12% active; chicken DT40 Tdp1-/-;hTDP1 cells + 20 nM CPT, ATP luminescence, 48 h; Potency, µM (top dose mostly 46.2 µM), for the others: top-dose activity change, negative = growth inhibition, actives largely listed as inhibitors; further: potency means the concentration at half of the fitted maximal effect; on the % scale 0 is the no-effect control and ±100 the full control effect; nearly all actives have a fitted effect of over 55% in size
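Chicken DT40 Tdp1-/- cells stably complemented with human TDP1 were seeded at 400 cells/well in medium containing 20 nM camptothecin, exposed to pin-transferred compounds, and grown at 37 °C for at least 48 hr. Viability was read as ATP luminescence.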
An asterisk follows results filed as active; u = inconclusive; x = no result given; ! = a repeat was not active; [ ] = dose if it differs, or a comment. Unless noted, the call rests on the fitted dose curve; in most records, active means well fitted curve in the direction sought with a large enough effect; inconclusive means small, poorly fitted or top-dose-only effect, or another doubt; inactive means no such curve, though single readings can be large; an effect the other way counts as inactive or inconclusive.

SMILES | DT40 TDP1 no CPT | IL-1B inflam inh | HepG2 tox | TDP1 block | TGFb SMAD3 inh | DT40 TDP1 CPT
N#CC1=C(N)C(C#N)(C#N)[C@H](c2ccoc2)[C@H]2CN(Cc3ccccc3)CC=C12 | 5.8µM* | 24.5 | 10.6% | 11.9% | u | 5.8µM*
CCOc1cc(/C=C2\C(=O)ON=C2c2ccccc2)ccc1OC | 18.4µM* | -94.0* | -57.0% | x | u | 23.1µM*
COc1cc(C2c3c(-c4ccccc4O)n[nH]c3C(=O)N2CCO)ccc1OCC(C)C (centres undefined) | u | x | -39.9% | 3.7% | u | u
C[n+]1cccc2cccc([O-])c21 | -22.4% | 2.5 | -6.7% | 39.8µM* | -11.0% | -14.0%
C=CCC(C#Cc1ccc(C)cc1)N(CC)CC (centres undefined) | -31.0% | -9.6 | -2.7% | 0.5% | 2.9% | -26.5%
C[C@@H]1COC(=O)[C@@H](CC(=O)OC(C)(C)C)C/C=C\C[C@@H](CC(=O)NCCO)C(=O)N1 | 3.5% | 14.8 | -0.7% | -0.1% | 3.5% | 22.0%
CC(NC(=O)c1ccc(C(=O)c2ccccc2)cc1)c1ccc(S(N)(=O)=O)cc1 (centres undefined) | u | -52.3* | -12.1% | 0.4% | -9.5% | -23.8%
O=[N+]([O-])c1ccc(N2CCN(Cc3cccc([N+](=O)[O-])c3)CC2)cc1 | 4.11µM* | -62.0* | -18.3% | x | -11.6% | u
CC(O)[C@@H](O)[C@H]1CNc2nc(N)[nH]c(=O)c2N1 (some centres undefined) | x | x | x | 16.6%[56.1 µM] | x | x
COc1ccc(N(C(C)C(=O)N2CCC(Cc3ccccc3)CC2)S(C)(=O)=O)cc1 (centres undefined) | 8.2µM* | -1.4 | 0.8% | 2.5% | 10.7% | 6.51µM*
COc1ccccc1NC(=O)CC1Sc2ccc(C(F)(F)F)cc2NC1=O (centres undefined) | -23.0% | x | -33.7% | -4.8%[12.3 µM] | u | -19.2%
COc1cc(NC(=O)Cn2c(SCc3ccc(F)cc3)nc3cccnc32)cc(OC)c1 | -22.5% | x | -5.8% | 0.0% | -2.5% | -10.1%
COc1ccc(-c2nc3c4ccccc4n(CC(=O)Nc4cc(F)ccc4F)c(=O)n3n2)cc1 | -27.8% | x | -15.9% | 5.2% | -18.1% | -1.2%
COC1=C2C[C@H](C)C[C@H](OC)[C@@H](O)[C@@H](C)C=C(C)[C@H](OC(N)=O)[C@@H](OC)C=CC=C(C)C(=O)NC(=CC1=O)C2=O | 0.0251µM* | x | -41.0% | 4.6% | u | 0.0794µM*
COc1cccc2c1CCCC2CCCN1CCN(C2CCCCC2)CC1 (centres undefined) | x | x | x | 18.0% | x | x
CCc1nc2c(OCc3ccc(Cl)cc3)cccn2c1N(C)C(=O)c1ccc(C)cc1 | 18.4µM* | u | -44.3% | x | u | 18.4µM*
COCCN(CCOC)c1nc(C)nc2c1nc(-c1ccccc1)n2CC1CCN(C)CC1 | x | x | x | 1.5% | x | x
COc1cccc(NC(=O)c2oc3ccccc3c2NC(=O)Cc2cccc(C)c2)c1 | 18.4µM* | x | -29.0% | -1.3% | -9.8% | 23.1µM*
CCOc1ccc(N=c2cc(-c3ccc(OC)cc3)oc3ccccc23)cc1 | 25.9µM* | -13.7 | -33.5% | 7.9% | u | 25.9µM*
Cc1ccc(/C=C/c2nc3ccccc3n2S(=O)(=O)c2cccc(Cl)c2)cc1 | 10.3µM* | x | -27.1% | 0.9% | 0.0% | 13µM*
COCCNC(=O)C1(C)Cc2c(-c3ccc(NC(C)=O)cc3)ccnc2O1 (centres undefined) | u | 0.0 | 6.6% | x | 14.3% | u
Cc1ccc2c(C)c(C(=O)N(C)C(C)c3ccon3)oc2c1C (centres undefined) | 16.4µM* | -9.1 | -13.0% | 2.9%[56.1 µM] | -5.8% | u
Cc1ccc(-c2nc(NC(=O)CSc3ccc4ccccc4n3)ns2)cc1 | u | 9.6 | 13.9% | -3.2% | 8.7% | 14.6µM*!
Cc1ccccc1C(=O)Oc1c(Sc2ccccc2)c(C)nn1C(C)(C)C | 14.6µM* | x | -42.8% | -5.9% | -20.4% | u
